# Results: ChEMBL document CHEMBL4513216, “Probing the Open Global Health Chemical Diversity Library for Multistage-Active Starting Points for Next-Generation Antimalarials” (ACS Infect Dis, 2020)
# About 8,600 (12%) of roughly 69,000 compounds showed an effect of 50% or more. What follows is part of a selection rich in strong results, with near analogues and random picks from the rest.
# Test system: Plasmodium berghei
# Test: Screen against P. berghei liver stage (PbLuc), transformed with Luciferase, at 10uM
# Assay type: functional, HepG2
# Details: tested at 10 uM
row,SMILES,INHIBITION
1,CC1c2cc(F)ccc2CCN1C(=O)c1[nH]c(=O)[nH]c(=O)c1N (stereo not drawn),33.4%
2,Cc1cc(C)c(CNC(=O)NCCNc2cnccn2)c(=O)[nH]1,73%
3,CS(=O)(=O)N1C[C@H]2CC[C@@H](C1)N(C/C=C/c1ccc(F)cc1)C2,31.7%
4,COc1ccc(N2CCN(C(=O)C3[C@H]4CNC[C@@H]34)CC2(C)C)cc1 (stereo partly drawn),35.3%
5,Cc1cc(S(C)(=O)=O)c(C)c(S(=O)(=O)N2CCCC(C)C2)c1 (stereo not drawn),63%
6,O=C1CCOC[C@]2(CN(Cc3ccccc3)C[C@H]2c2ccccc2F)N1,23.9%
7,CCc1cccc(NC(=O)N2CCn3cnc(COC)c3C2)c1,-2.35%
8,COc1cc(N2CC[C@H](O)[C@@H]2Cc2cccnc2)ncn1,6.6%
9,Cc1c(C(=O)NS(=O)(=O)c2ccc(F)cc2)cnn1CC(C)C,56%
10,CN(Cc1cccnc1)C1CCCN(Cc2noc(C3CC3)n2)C1 (stereo not drawn),57.45%
11,CCn1c(C)cc(C(=O)N2CCC(NC(=O)c3ccc(C)o3)CC2)c1C,74%
12,COCCCC1(CO)CCCN(CCOC)C1 (stereo not drawn),-6.88%
13,COc1cccc(CNC(C)c2ccc(-n3ccnc3)cc2)c1OC (stereo not drawn),35%
14,COCc1ncn2c1CN(S(=O)(=O)c1ccc(C)cc1)CC2,80.3%
15,O=C(NCC(F)(F)F)C1CSCN1S(=O)(=O)c1ccccc1F (stereo not drawn),52.3%
16,c1cncc(OCc2nnn3c2CN(Cc2ccsc2)CCC3)c1,16.6%
17,CN(C)c1nc2c(c(N3CCCC4(CC3)CNC(=O)O4)n1)CCCC2 (stereo not drawn),-26.8%
18,COC(=O)C(C)(C)NC(=O)C1CC(=O)N(CC(C)C)C1 (stereo not drawn),-22.1%
19,Cc1noc(Cl)c1CC(=O)N1CCC(Nc2cccnn2)CC1,18.04%
20,Cc1cc(C)n(CC2CN(Cc3nnc(C)o3)CCO2)n1 (stereo not drawn),5.1%
21,COc1cccc(-c2nc(CC(=O)NC3(C)CCS(=O)(=O)C3)cs2)c1 (stereo not drawn),-10.1%
22,Cc1noc(C)c1-c1nc(C2CCCN(C(=O)CCN)C2)ccc1CO (stereo not drawn),-10.2%
23,CN(Cc1ccn[nH]1)C(=O)CCC(=O)NC1CCCC1,31.2%
24,Cc1nc(NCc2nncn2C2CC2)c2c(CC(C)C)csc2n1,45.4%
25,CN(C)CCNC(=O)CCC1CCN(C(=O)c2ccc(O)cn2)CC1,26.8%
26,Cc1cc(N)nc(C2(C)CCCN2C(=O)Cc2ccc(F)cc2)n1 (stereo not drawn),29.2%

row,SMILES,INHIBITION
1,Cc1c(C(=O)N2CCCN(S(C)(=O)=O)CC2)cnn1C,-4.96%
2,O=c1[nH]cnc2[nH]c(N3CCOCC3)nc12,31.8%
3,Cc1oncc1C(=O)N[C@@H]1CN(c2ncccn2)C[C@@H]2CCCO[C@@H]21,-34.7%
4,CN(C)C(=O)COCC1CN(Cc2ccoc2)Cc2nnn(C)c21 (stereo not drawn),-3.24%
5,COCc1nc(CNc2cccc(-c3ncon3)c2)cs1,-42.1%
6,CCCn1cc(NC(=O)c2cccc3cccnc23)ccc1=O,-1.04%
7,Cc1ccc(NCc2cncc3c2CCN(Cc2ccccn2)C3)nn1,-30.7%
8,CC1CCC(n2cc3nc(N)[nH]cc-3c2=O)CC1 (stereo not drawn),-8.9%
9,O=C(N1CCCC1)N1CCC2(CC1)CN(c1cccnc1)C(=O)CO2,82.9%
10,CCc1cccc(C)c1NC(=O)NCCCN(CC)S(C)(=O)=O,-17.7%
11,Cc1noc(CCCC(=O)NC(C)c2ccc(Cl)s2)n1 (stereo not drawn),-2.95%
12,CCOC(=O)c1s/c(=N\C(=O)COc2cnc(C)cc2O)[nH]c1C,3.52%
13,CSc1ccc(C(C(=O)O)N2CCC(C(=O)N3CCCC3)CC2)cc1 (stereo not drawn),43.9%
14,O=S(=O)(c1ccccc1)N1CCC2(CCCN2Cc2ccccc2Cl)C1 (stereo not drawn),60.2%
15,CCCN1CCC(NC(=O)c2csc(C)c2C)CC1,64.4%
16,Cc1ccc(Oc2nccnc2C2CCN(C(=O)C(C)(C)N)CC2)cc1,33.7%
17,CC(CN1CCOC1=O)NC(=O)c1ccccc1Oc1ccccc1 (stereo not drawn),18.4%
18,CCC(O)CN(Cc1cccc(C(=O)N(C)C)c1)c1ccccc1 (stereo not drawn),2.93%
19,COc1c(C2CCCN2C(=O)c2sc(C)nc2C)c(C)nn1C (stereo not drawn),8.64%
20,CC(=O)NCCNC(=O)NCc1ccc(Br)cc1Cl,4.41%
21,CC(C(=O)Nc1nccs1)N(C)Cc1cccc(C#N)c1 (stereo not drawn),22.6%
22,O=C(CCc1ccccc1)C1CCCN(Cc2cncn2C2CC2)C1 (stereo not drawn),27.4%
23,C[C@@H]1CN(C(=O)[C@H]2CCCO2)C[C@]12CCN(c1ccsc1)C2=O,49.7%
24,Cc1cc(C2CCCN(CCc3ccc4c(c3)CCO4)C2)n[nH]1 (stereo not drawn),90.2%
25,O=C(CCn1ccnc1)N1CCCC(n2cncn2)C1 (stereo not drawn),49%
26,COc1ncccc1NC(=O)NC(CCCO)c1ccccc1 (stereo not drawn),25.4%

row,SMILES,INHIBITION
1,Cn1cnnc1CN1CCC2(CCC(=O)N(Cc3ccccn3)C2)CC1,-42.2%
2,CN(C)Cc1ccnc(C2CCCN2Cc2ccncc2)n1 (stereo not drawn),40.4%
3,COc1c(CNCc2cccc(C(=O)N(C)C)c2)c(C)nn1C,-29.8%
4,CCS(=O)(=O)N1CCc2cc(C(=O)NC)c(NCC(C)C)nc2CC1,-9.02%
5,Cc1ccc(CN2C[C@H]3C[C@H](C(=O)NCC4CC4)N(C)[C@H]3C2)o1,18.6%
6,c1cn(-c2ccc(CN3CCOC(Cn4cncn4)C3)cc2)cn1 (stereo not drawn),27.6%
7,O=C(CC1CC1)N1CCC2(CCCN(CCOc3ccccc3)C2)C1 (stereo not drawn),27.2%
8,CCN1CC2(CCN(C(=O)C(C)Oc3ccc(F)cc3F)CC2)OC1=O (stereo not drawn),52.5%
9,Cc1nn(C)c(C)c1-c1cc(-c2cnn(C)c2C2CC2)c(C#N)c(N)n1,34.5%
10,Cc1nc(C)c(C(=O)N2Cc3cc(F)ccc3CC2C)o1 (stereo not drawn),-9.17%
11,Fc1cccc(-c2c[nH]c([C@@H]3COCCN3C3CCOCC3)n2)c1,-24.1%
12,CC(C)CCn1[nH]c(CNc2ccc(F)cc2)nc1=O,15.1%
13,Cc1ccc(OCC(O)CN2CCC(Cn3cccn3)CC2)cc1 (stereo not drawn),28.5%
14,CC(C)Sc1ncccc1C(=O)NCc1ccoc1,42.9%
15,CCc1cc(NC2CCS(=O)(=O)CC2)nc(N2CCCCC2)n1,23.3%
16,Cn1nccc1C1CCN(Cc2cnn(-c3ccccc3)n2)CC1,81.2%
17,COc1ccccc1CN1CCc2c(nc(-c3ccccn3)[nH]c2=O)C1,25.6%
18,CO[C@@H]1CCC[C@@H](NC(=O)C(C)(C)c2cccc(F)c2)[C@H]1O,10.855%
19,CC(C)c1nc(CNc2ccc(CNS(C)(=O)=O)cc2)cs1,-72.8%
20,O=S(=O)(c1ccccc1)N1CCN(Cc2ccc(F)cc2Br)CC1,33.1%
21,CN(Cc1cccnc1)CC1CC12CCCC2 (stereo not drawn),60.9%
22,CCN1CCCN(C(=O)c2cnc(OC(C)C)c(Cl)c2)CC1,60.1%
23,Cc1cn(CC(=O)Nc2cc(C(C)C)nn2C)cn1,-0.273%
24,CNc1ncc(CN2CCC(c3nnsc3S(C)(=O)=O)CC2)cn1,21.9%
25,Cn1ccnc1C(=O)N[C@@H]1CN(CC2CCOCC2)[C@@H]2CCCO[C@@H]21,63.8%
26,CS(=O)(=O)NCCn1ccc(-c2cccs2)n1,22.5%
